From PubChem BioAssay AID651800 (The Scripps Research Institute Molecular Screening Center, 2012)
Among all 360,000 compounds or so, about 1,300 (0.36%) were called active. This is one part of a sample in which actives are shown more often than they occur. Values without a mark were called inactive. Cut-off read from the data, not from the text of the source: active = inhibition above about 19%; inactive = the rest.

test system: T-cell receptor (TCR); assay: small molecules blocking TCR binding to CD3 – biochemical, fluorescence, TAMRA-labeled TCR probe, primary screen (AID 651800); conditions: at 9.4 µM, stronger effect = higher value;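 note: recombinant mutant TCR 2C K166C tagged with TAMRA read by polarization; 0% = receptor in buffer alone and 100% = receptor with positive control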

Structure (SMILES)	inhibition
COc1ccc(NC(=O)c2cn(CCC#N)nc2-c2ccc([N+](=O)[O-])cc2)cc1	6.55%
CC/C(=N\NC(=O)c1ccccc1O)c1c(O)n(Cc2ccccc2)c(=O)[nH]c1=O	28.9% (active)
CCCCn1c(O)c(C(CC)=NCc2ccco2)c(=O)[nH]c1=O	-3.64%
CCCCCCN=C(CC)c1c(O)n(CCCC)c(=O)[nH]c1=O	0.66%
Cc1ccc(N(C)C(=O)Oc2cccc3ccc(C)nc23)cc1	1.25%
